Compounds with a hit are over-represented: about 11% of the library has one in this group of screens.
INS promoter inh – inhibitors of insulin promoter-driven GFP, primary screen, imaging, TRM-6 cells (human fetal islet line), eGFP reporter, cell count | reporter expression induced with tamoxifen | inhibition, % at 2 µM | hit rate 0.9% among 130,000 | AID 1273, 2008;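 active = inhibition above the mean plus 3 SD, with well images judged a real hit on visual review, cut at about 60% in these data, passing the limit was not always enough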
Autophagy HCS – autophagy modulators in MEF cells, primary screen, imaging, high-content, MEF GFP-LC3. MEF GFP-LC3 puncta imaging; test concentration mostly 10 µM. calls only at 10 µM (by protocol). hit rate 0.98% among 190,000. AID 463193, 2010;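 active = percentage of spot-positive cells more than 3 SD above its plate mean, without a fluorescence outlier flag or 80% toxicity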;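 note: spot-positive cell cutoff set from DMSO-treated cells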
WT yeast gro inh – growth inhibition of WT strain, primary screen, mitochondrial fusion inhibitor project, WT and mutant strains, chemical genetic; mitochondrial fusion phenotypic screen; inhibition, % at 10 µM; hit rate 2.1% among 190,000; in the data active = inhibition above about 58%; tested in S. cerevisiae
Ins promoter up – insulin promoter activators in MIN6 cells, imaging, high-content screening, mouse beta cells. MIN6 insulin promoter-GFP reporter; stronger effect = higher value. z-score at 5 µM. hit rate 0.3% among 190,000. AID 1625, 2009;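 active = z-score above 3 at 5 µM with at least 500 cells counted in the well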
L major viab – Leishmania major promastigote growth inhibition, primary screen | hit rate 9% among 200,000 | Leishmania major promastigotes, resazurin fluorescence viability | inhibition, % at 10 µM | AID 1063, 2008; in the data active = inhibition above about 50%;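 note: promastigotes grown with compound for 44 hours at 28 °C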
The depositor's hits bear a star; i = inactive; u = inconclusive; x = no result shown; + = active, no number.

SMILES	INS promoter inh	Autophagy HCS	WT yeast gro inh	Ins promoter up	L major viab
O=C(/C=C/c1ccc([N+](=O)[O-])cc1)Nc1ncc([N+](=O)[O-])s1	x	i	32	-1.3	83*
O=C1/C(=C/c2ccccc2)SC(=S)N1C1CCS(=O)(=O)C1 (configuration not stated)	x	x	x	-0.21	x
O=C(Nc1cccc(C(F)(F)F)c1)c1cccnc1NCCc1ccccc1	x	i	87*	-0.14	21
COc1ccc(-c2cc(C(F)F)n3ncc(C(=O)N4CCc5ccccc5C4)c3n2)cc1	-393	i	50	-2.1	39
O=C1CSC(c2cccc(Cl)c2Cl)N1c1ccccn1 (configuration not stated)	-3	i	38	-0.08	91*
O=C(Cn1c(-c2ccccc2)noc1=O)N1CCC(Cc2ccccc2)CC1	-30	i	-4	x	39
O=C(C1CCCN(S(=O)(=O)c2ccc(F)cc2)C1)N(Cc1cccs1)C1CC1 (configuration not stated)	-19	i	3	-0.82	0
COC(=O)N/N=C/c1cc(C)n(-c2cccc3ccccc23)c1C	-8	i	-2	0.29	67*
Cc1ccc(-n2ncc3c(=O)n(CC(=O)N4CCN(c5ccccc5)CC4)cnc32)cc1C	-37	i	9	-0.22	-7
O=C1OCCC1Sc1nnnn1-c1ccc(Cl)cc1 (configuration not stated)	x	i	1	-0.64	-2
O=C(Oc1cccc(NC(=O)c2ccco2)c1)c1cccc(S(=O)(=O)N2CCCCC2)c1	-45	i	13	-0.05	10
O=C(Nc1ccc2cn[nH]c2c1)c1ccc(Cl)c(S(=O)(=O)N2CCOCC2)c1	x	i	-9	-0.83	-1
C/C(=N\NC(=O)CNc1cccc(Cl)c1C)C1CC1	x	i	-5	0.37	-5
O=S(=O)(NC1CCN(Cc2ccccc2)CC1)c1cccc2cccnc12	42	i	-5	-0.48	67*
Cc1ccc(Cn2c(=N)n(CC(O)COc3ccccc3)c3ccccc32)cc1 (configuration not stated)	-58	+	33	u	101*
O=C(c1cccc(F)c1)N1CCN(CC2CC3C=CC2C3)CC1 (configuration not stated)	x	i	14	0.04	85*
COC(=O)C1=C(C)NC(=O)/C1=C\c1cc(C)n(-c2ccccc2C)c1C	71*	i	21	-1.7	14
COc1ccc(-n2cccc2/C=C/[N+](=O)[O-])cc1	3	i	70*	-0.16	100*
Cc1ccc2c(n1)sc1c(N)ncnc12	29	i	5	-0.41	-3
Nc1cc(-c2ccc(Br)cc2)nn1Cc1ccccc1	x	i	-7	-0.53	78*
Cc1cc(/C=C2\SC(=S)NC2=O)c(C)n1-c1ccccc1	x	x	x	0.97	x
O=C(NCCCN1CCOCC1)c1cc(-c2ccc(Br)cc2)on1	x	i	24	-0.12	94*
Cc1ccccc1NC(=S)N(CCCN1CCC(C)CC1)Cc1ccco1	-109	i	3	x	13
CCOc1cccc(OCCCCn2ccnc2)c1	8	i	4	0.78	87*
CCOC(=O)C(CC)(CC)C(=O)/C=C/c1ccc(Br)cc1	20	i	61*	0.13	83*
SMILES	INS promoter inh	Autophagy HCS	WT yeast gro inh	Ins promoter up	L major viab
Cc1ccc(S(=O)(=O)N(C)C)cc1NC(=O)c1cc(C(C)(C)C)nn1Cc1ccccc1	x	x	x	-0.2	x
Cc1cc(C)c(COc2ccc(/C=N/n3c(C)n[nH]c3=S)cc2)c(C)c1	-10	i	91*	-0.62	2
Cn1c(N=NC(=O)c2ccccc2)c(O)c2ccccc21	4	i	12	0.13	5
CNCc1ccccc1Sc1ccc(O)c(O)c1	-17	i	-11	-0.02	-8
CCc1ccccc1NC(=O)c1ccc([N+](=O)[O-])s1	-111	i	19	-1.1	100*
CCCSc1nc(-n2ncc(C#N)c2N)c2c3c(sc2n1)CCC(C)C3 (configuration not stated)	10	i	64*	-0.67	8
CC(C)(C)NC(=O)COC(=O)c1ccccc1OCC(=O)Nc1ccc(Br)cc1	x	i	-7	1.9	-4
CCC(C)[C@H](NC(=O)Nc1cccc(Br)c1)C(=O)OC (some centres not stated)	x	i	-11	-0.29	-6
O=C(/C=C\c1ccco1)Oc1cccc2cccnc12	-29	i	11	-1.2	97*
CC1CC1C(=O)Nc1nc(-c2ccccn2)cs1 (configuration not stated)	43	i	-21	-0.3	100*
CCN(CCNC(=O)c1cccc(N2CCCC2=O)c1)c1ccccc1	-66	i	-5	0.08	-1
CCc1ccc(C2C(C#N)=C(N)C(C#N)(C#N)C3=CCC(C(C)(C)C)CC32)cc1 (configuration not stated)	50	i	49	u	96*
Cn1c(=O)c2c(nc(NNC(=O)C(F)(F)F)n2C)n(C)c1=O	-18	i	4	0.87	-8
O=C(Cn1cc2c(n1)CCCC2)Nc1cc(-c2cccc(Cl)c2)no1	40	i	13	0.27	-5
O=C(NCCO)C(F)(F)C(F)(F)C(F)(F)OC(F)(C(=O)NCCO)C(F)(F)F (configuration not stated)	-13	i	-9	0.45	-3
Cc1ccc(C(=O)N2CCOCC2)cc1Cl	-54	i	-4	0.07	-6
CC1=C(C(=O)Nc2ccccc2)C(c2ccc(C)o2)n2c(s/c(=C\c3ccco3)c2=O)=N1 (configuration not stated)	-61	i	-11	-0.99	84*
FC(F)(F)c1nnc(-c2ccccc2)nc1Sc1ccc(Cl)cc1	14	i	16	0.71	31
O=C(NC1CCCCC1)N1CCN(C2CCCCC2)CC1	33	i	-6	-0.3	68*
COc1ccc(N(CC2CO2)S(=O)(=O)c2ccccc2)cc1 (configuration not stated)	x	i	-8	x	-2
COC(=O)C1=C(C)N(Cc2ccco2)C(=O)N[C@H]1c1ccc(Br)cc1	-24	i	5	0.03	3
CCOC(=O)N1CCN(S(=O)(=O)c2cc(C)c(C)cc2C)CC1	29	i	-1	x	0
COc1ccc(C(C)=O)cc1COc1nc(C)nc2ccccc12	x	i	0	-0.2	0
NC(=O)COc1ccccc1/C=C1/SC(=O)N(CC(=O)N2CCc3ccccc3C2)C1=O	x	i	-11	-0.33	95*
Cc1cc([N+](=O)[O-])cnc1NC(C)c1ccccc1 (configuration not stated)	34	i	11	x	10
COc1ccc(C(=O)NC(=S)Nc2cccnc2)cc1OC	x	i	1	0.5	-5
Cc1ccccc1C(=O)NCC(=O)O	-12	i	-3	-0.27	2

Screens: PubChem BioAssay, several laboratories
